Data: PubChem BioAssay (EPA / NIEHS)
“And” between values parts separate entries of the source, which are not always exact repeats. Equal values may be shown once. A structure can be active in one record and inactive in another. The source made the active and inactive calls. How the source made its calls: active means hit-call score of the fitted dose curve at least 0.9, where 1 is the maximum; inactive means score below 0.9.

Key:
Details in all cases: mRNA level, 48 h; actives raise or lower the signal
[1] = read-out: Hypoxia-inducible factor 1-alpha (Homo sapiens) (UniProt Q16665); test: LTEA_HepaRG_HIF1A: Life Technologies and Expression Analysis (LTEA) Assay for Hypoxia-inducible factor 1 (HIF1A) Trancription factor using HepaRG (AID 2283503)
Summary of the method: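 Differentiated HepaRG cells in serum-free induction medium exposed 48 h, in duplicate, to 8-point half-log series from 100 uM in 0.5% DMSO. HIF1A mRNA measured by TaqMan qRT-PCR, normalized to ACTB/GAPDH/POLR2A, fitted bidirectionally versus DMSO.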

[2] = read-out: 3-Hydroxy-3-Methylglutaryl-CoA Synthase 2 (HMGCS2), HMGCS2 (gene 3158); test: LTEA_HepaRG_HMGCS2: Life Technologies and Expression Analysis (LTEA) Assay for 3-Hydroxy-3-Methylglutaryl-CoA Synthase 2 (HMGCS2) using HepaRG (AID 2283504)
Summary of the method: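 HepaRG, plated 48 h then switched to serum-free induction media; cmpd 8-pt, max 100 uM, 1/2-log, 0.5% DMSO, n=2, 48 h. HMGCS2 mRNA by Fluidigm TaqMan qRT-PCR, ACTB/GAPDH/POLR2A norm; bidirectional fit vs DMSO.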

HGF (gene 3082) = test: LTEA_HepaRG_HGF: Life Technologies and Expression Analysis (LTEA) Assay for Hepatocyte Growth Facto (HGF) using HepaRG (AID 2283505)
Summary of the method: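 Read-out is HGF transcript level by qRT-PCR, normalized to three housekeeping genes, fitted bidirectionally against 0.5% DMSO vehicle. Human HepaRG cells received test chemicals for 48 h at up to 100 uM.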

[3] = read-out: Insulin Like Growth Factor 1 (IGF1), IGF1 (gene 3479); test: LTEA_HepaRG_IGF1: Life Technologies and Expression Analysis (LTEA) Assay for Insulin Like Growth Factor 1 (IGF1) using HepaRG (AID 2283506)
Summary of the method: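 HepaRG, plated 48 h, then switched to serum-free induction media; test chemical 8-pt half-log from 100 uM (0.5% DMSO), duplicate, 48 h. Lysis in RLT, TaqMan qRT-PCR, norm. ACTB/GAPDH/POLR2A. Bidirectional fit vs DMSO.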

[4] = read-out: Intercellular Adhesion Molecule 1 (ICAM1), ICAM1 (gene 3383); test: LTEA_HepaRG_ICAM1: Life Technologies and Expression Analysis (LTEA) Assay for Intercellular Adhesion Molecule 1 (ICAM1) using HepaRG (AID 2283507)
Summary of the method: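 Readout is qRT-PCR mRNA level, normalized to three housekeeping genes and fitted bidirectionally against 0.5% DMSO vehicle. Human HepaRG cultures received compound for 48 h, top concentration 100 uM with half-log dilutions.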

[5] = read-out: Insulin-like growth factor-binding protein 1 (IGFBP1), IGFBP1 (gene 3484); test: LTEA_HepaRG_IGFBP1: Life Technologies and Expression Analysis (LTEA) Assay for Insulin-like growth factor-binding protein 1 (IGFBP1) using HepaRG (AID 2283508)
Summary of the method: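 Thawed HepaRG cells are plated for 48 h, switched to serum-free induction medium, then dosed in duplicate for another 48 h (100 uM top, half-log steps). Lysates in RLT go to qRT-PCR, and gain or loss of signal is fitted relative to vehicle.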

[6] = read-out: Interleukin 6 (IL6), IL6 (gene 3569); test: LTEA_HepaRG_IL6: Life Technologies and Expression Analysis (LTEA) Assay for Interleukin 6 (IL6) using HepaRG (AID 2283509)
Summary of the method: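 Differentiated human HepaRG cells, plated 48 h then switched to serum-free induction medium, were exposed in duplicate for 48 h to eight half-log concentrations up to 100 uM in 0.5% DMSO. IL6 mRNA measured by qRT-PCR, normalized to ACTB/GAPDH/POLR2A.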

[7] = read-out: Interleukin 6 Receptor (IL6R), IL6R (gene 3570); test: LTEA_HepaRG_IL6R: Life Technologies and Expression Analysis (LTEA) Assay for Interleukin 6 Receptor (IL6R) using HepaRG (AID 2283510);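 on AC50: TaqMan qRT-PCR signal normalized to ACTB GAPDH and POLR2A housekeeping genes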
Summary of the method: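 Readout is IL6R transcript level by TaqMan qRT-PCR, normalized to three housekeeping genes and fitted bidirectionally against 0.5% DMSO controls. Human HepaRG cells received chemicals for 48 h in serum-free induction medium, highest concentration 100 uM.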

[8] = read-out: Potassium channel subfamily K member 1 (KCNK1), KCNK1 (gene 3775); test: LTEA_HepaRG_KCNK1: Life Technologies and Expression Analysis (LTEA) Assay for Potassium channel subfamily K member 1 (KCNK1) using HepaRG (AID 2283511)
Summary of the method: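 Differentiated human HepaRG cells in serum-free induction medium were exposed in duplicate for 48 h to 8 half-log concentrations up to 100 uM in 0.5% DMSO. KCNK1 mRNA was measured by TaqMan qRT-PCR, normalized to ACTB, GAPDH and POLR2A, and fitted bidirectionally versus DMSO.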

[9] = read-out: Keratin 19 (KRT19), KRT19 (gene 3880); test: LTEA_HepaRG_KRT19: Life Technologies and Expression Analysis (LTEA) Assay for Keratin 19 (KRT19) using HepaRG (AID 2283512)
Summary of the method: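 KRT19 transcript levels, measured by Fluidigm qRT-PCR against three housekeeping genes, are fitted for gain or loss of signal relative to DMSO. Human HepaRG cells receive test chemicals (top 100 uM, half-log steps, 0.5% DMSO) for 48 hours.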

[10] = read-out: JUN Transcription Factor, JUN (gene 3725); test: LTEA_HepaRG_JUN: Life Technologies and Expression Analysis (LTEA) Assay for JUN Transcription Factor using HepaRG (AID 2283513)
Summary of the method: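 Cells plated 48 h, medium switched to serum-free induction medium, then dosed 48 h (100 uM top, half-log dilutions, 0.5% DMSO). RNA isolated; JUN measured by qRT-PCR against three housekeeping genes; gain or loss fitted relative to DMSO.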

[11] = read-out: Lipase C (LIPC), LIPC (gene 3990); test: LTEA_HepaRG_LIPC: Life Technologies and Expression Analysis (LTEA) Assay for Lipase C (LIPC) using HepaRG (AID 2283514)
Summary of the method: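 Differentiated human HepaRG cells in serum-free induction medium were exposed in duplicate for 48 h to eight concentrations (top 100 uM, half-log steps, 0.5% DMSO). LIPC mRNA was quantified by TaqMan qRT-PCR, normalized to ACTB, GAPDH and POLR2A, with bidirectional fitting versus DMSO.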

[12] = read-out: Lipoprotein lipase (LPL), LPL (gene 4023); test: LTEA_HepaRG_LPL: Life Technologies and Expression Analysis (LTEA) Assay for Lipoprotein lipase (LPL) using HepaRG (AID 2283515)
Summary of the method: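 Differentiated human HepaRG cells in serum-free induction medium were exposed in duplicate for 48 h to eight half-log concentrations (top 100 uM) in 0.5% DMSO. LPL mRNA was quantified by TaqMan qRT-PCR, normalized to ACTB, GAPDH and POLR2A.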

[13] = read-out: MicroRNA 122 (MIR122), gene 406906; test: LTEA_HepaRG_MIR122: Life Technologies and Expression Analysis (LTEA) Assay for MicroRNA 122 (MIR122) using HepaRG (AID 2283516); further: the transcript read is the microRNA miR-122
Summary of the method: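 HepaRG plated 48 h, switched to serum-free induction medium, then treated in duplicate for 48 h (100 uM top, half-log steps, 0.5% DMSO vehicle). RNA isolated, qRT-PCR performed, concentration-response fitted both directions relative to DMSO.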

[14] = read-out: matrix metalloproteinase-10 (MMP10), MMP10 (gene 4319); test: LTEA_HepaRG_MMP10: Life Technologies and Expression Analysis (LTEA) Assay for matrix metalloproteinase-10 (MMP10) using HepaRG (AID 2283517)
Summary of the method: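 HepaRG, collagen I, ~100,000 cells/well; serum-free induction medium; 48 h exposure, duplicate, 8-pt half-log to 100 uM, 0.5% DMSO. Readout: TaqMan qRT-PCR, normalized to ACTB/GAPDH/POLR2A; bidirectional fit vs DMSO.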

MYC, MYC (gene 4609) = test: LTEA_HepaRG_MYC: Life Technologies and Expression Analysis (LTEA) Assay for MYC using HepaRG (AID 2283518)
Summary of the method: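 HepaRG, ~100,000 cells/well, collagen I; 48 h plating; serum-free induction medium; 48 h dosing, duplicate, 100 uM top, half-log, 0.5% DMSO; total RNA → qRT-PCR MYC; gain/loss fit vs DMSO.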

[15] = read-out: matrix metalloproteinase-3 (MMP3), MMP3 (gene 4314); test: LTEA_HepaRG_MMP3: Life Technologies and Expression Analysis (LTEA) Assay for matrix metalloproteinase-3 (MMP3) using HepaRG (AID 2283519)
Summary of the method: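 Differentiated human HepaRG cells, plated 48 h on collagen I, were exposed in duplicate for 48 h in serum-free induction medium to eight half-log concentrations up to 100 uM in 0.5% DMSO. MMP3 mRNA was quantified by TaqMan qRT-PCR, normalised to ACTB, GAPDH and POLR2A.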

[16] = read-out: Paternally Expressed 10 (PEG10), PEG10 (gene 23089); test: LTEA_HepaRG_PEG10: Life Technologies and Expression Analysis (LTEA) Assay for Paternally Expressed 10 (PEG10) using HepaRG (AID 2283520)
Summary of the method: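 HepaRG, 48 h post-plating → serum-free induction medium → 48 h chemical exposure (duplicate, 8-pt, max 100 uM, half-log, 0.5% DMSO) → lysis in RLT → TaqMan qRT-PCR for PEG10, ACTB/GAPDH/POLR2A normalisation.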

[17] = read-out: Nuclear factor NF-kappa-B p105 subunit (Homo sapiens) (UniProt P19838); test: LTEA_HepaRG_NFKB1: Life Technologies and Expression Analysis (LTEA) Assay for Nuclear Factor Kappa B Subunit 1 (NFKB1) using HepaRG (AID 2283521)
Summary of the method: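 NFKB1 transcript was measured by TaqMan qRT-PCR on Fluidigm arrays, normalised to three housekeeping genes and fitted in both directions against 0.5% DMSO. HepaRG cells were dosed in duplicate for 48 h in serum-free induction medium, eight half-log steps from 100 uM.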

[18] = read-out: Protein phosphatase 2A (PPP2R4), PTPA (gene 5524); test: LTEA_HepaRG_PPP2R4: Life Technologies and Expression Analysis (LTEA) Assay for Protein phosphatase 2A (PPP2R4) using HepaRG (AID 2283522)
Summary of the method: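 Readout is PPP2R4 transcript level by microfluidic qRT-PCR after 48 h chemical treatment of human HepaRG liver cells. Concentrations spanned 100 uM downward in half-log steps; gain or loss of signal was fitted relative to DMSO.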

Measured: AC50

Chain of Hypoxia-inducible factor 1-alpha (Homo sapiens) (Q16665 whole entry, looked up): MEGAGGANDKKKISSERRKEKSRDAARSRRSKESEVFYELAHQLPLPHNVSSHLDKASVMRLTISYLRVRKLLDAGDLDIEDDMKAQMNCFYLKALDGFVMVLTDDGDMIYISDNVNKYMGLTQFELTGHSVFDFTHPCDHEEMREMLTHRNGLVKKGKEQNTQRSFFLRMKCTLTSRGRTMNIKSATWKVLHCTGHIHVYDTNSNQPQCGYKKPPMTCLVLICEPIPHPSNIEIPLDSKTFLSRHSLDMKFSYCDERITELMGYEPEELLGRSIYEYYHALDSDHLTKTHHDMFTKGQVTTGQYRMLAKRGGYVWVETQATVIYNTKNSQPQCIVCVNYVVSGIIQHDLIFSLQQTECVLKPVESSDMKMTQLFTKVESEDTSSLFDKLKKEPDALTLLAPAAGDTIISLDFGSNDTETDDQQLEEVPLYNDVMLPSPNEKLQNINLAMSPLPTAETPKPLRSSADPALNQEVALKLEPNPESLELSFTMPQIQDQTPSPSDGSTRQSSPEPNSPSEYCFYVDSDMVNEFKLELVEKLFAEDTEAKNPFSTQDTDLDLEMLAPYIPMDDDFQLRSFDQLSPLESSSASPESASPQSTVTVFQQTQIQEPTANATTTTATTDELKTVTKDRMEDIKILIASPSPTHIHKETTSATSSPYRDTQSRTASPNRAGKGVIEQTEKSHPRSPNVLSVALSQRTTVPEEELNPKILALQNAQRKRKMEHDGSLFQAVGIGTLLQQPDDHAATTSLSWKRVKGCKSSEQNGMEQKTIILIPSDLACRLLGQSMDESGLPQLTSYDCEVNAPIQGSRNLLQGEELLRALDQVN
Chain of Nuclear factor NF-kappa-B p105 subunit (Homo sapiens) (P19838 whole entry, looked up): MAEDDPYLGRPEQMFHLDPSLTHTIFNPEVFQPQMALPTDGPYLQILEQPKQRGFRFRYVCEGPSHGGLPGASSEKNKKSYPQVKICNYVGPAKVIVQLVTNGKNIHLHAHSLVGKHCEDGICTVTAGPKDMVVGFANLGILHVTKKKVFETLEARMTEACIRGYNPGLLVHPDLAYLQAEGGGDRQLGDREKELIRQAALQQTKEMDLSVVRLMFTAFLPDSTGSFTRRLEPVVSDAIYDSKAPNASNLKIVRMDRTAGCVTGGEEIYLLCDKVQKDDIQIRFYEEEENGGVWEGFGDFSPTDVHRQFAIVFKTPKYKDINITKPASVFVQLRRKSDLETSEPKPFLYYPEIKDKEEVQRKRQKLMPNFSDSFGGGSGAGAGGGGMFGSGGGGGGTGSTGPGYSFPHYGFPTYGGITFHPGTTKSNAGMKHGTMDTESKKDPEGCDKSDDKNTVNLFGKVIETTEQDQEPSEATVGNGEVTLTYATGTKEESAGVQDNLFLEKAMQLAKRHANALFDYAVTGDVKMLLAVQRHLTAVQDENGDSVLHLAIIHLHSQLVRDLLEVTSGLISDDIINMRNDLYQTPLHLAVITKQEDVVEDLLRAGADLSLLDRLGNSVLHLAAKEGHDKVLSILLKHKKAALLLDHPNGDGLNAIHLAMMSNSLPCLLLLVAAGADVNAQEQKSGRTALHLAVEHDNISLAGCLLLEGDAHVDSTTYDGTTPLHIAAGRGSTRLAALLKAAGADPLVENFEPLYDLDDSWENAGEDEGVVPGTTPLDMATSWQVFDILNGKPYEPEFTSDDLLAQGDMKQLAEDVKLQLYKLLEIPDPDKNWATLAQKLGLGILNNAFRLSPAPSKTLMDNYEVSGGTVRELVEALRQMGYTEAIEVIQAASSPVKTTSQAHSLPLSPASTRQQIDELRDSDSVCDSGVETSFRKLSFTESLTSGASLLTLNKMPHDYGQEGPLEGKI

CCOCN(C(=O)CCl)c1c(C)cccc1CC
active: [2] 81.2 µM | [3] 76.4 µM | [5] 63 µM | [7] 50 µM | [11] 88.4 µM | [13] 50 µM | [17] 0.338 µM
inactive: all other assays above

O=S(=O)(O)C(F)(F)C(F)(F)C(F)(F)C(F)(F)C(F)(F)C(F)(F)C(F)(F)C(F)(F)F
inactive: [1] | [2] | HGF (gene 3082) | [4] | [5] | [6] | [7] | [8] | [9] | [10] | [12] | [13] | [14] | [15] | [16] | [18]
active: [2] 83.8 µM and 92.2 µM and 81.5 µM | [5] 77.6 µM and 50 µM | [7] 82.9 µM and 90 µM | [9] 33.1 µM and 32.8 µM and 62.9 µM | [12] 61.1 µM | [13] 82.5 µM and 84.5 µM and 48 µM | [14] 87.5 µM and 83.7 µM | MYC, MYC (gene 4609) 50 µM [middle of 4 runs] | [18] 50 µM
